Bioassay records (PubChem BioAssay)
HPGD block: HPGD (human) dehydrogenase inhibition; P15428; Potency, µM, inactives show at the top dose activity change, negative = inhibition, hits mostly inhibitors; purified HPGD, NADH fluorescence kinetic, PGE2 substrate; 150,000 compounds, 4.3% hits; further: potency means the concentration at half of the fitted maximal effect
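NADH formation kinetics: reaction with 30 uM PGE2 and 1 mM NAD+ (final), 20 nM enzyme, Tris-HCl pH 8 with Tween 20, after 15 min compound preincubation at room temperature. Fluorescence change, last versus first of five reads.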
LMNA splice mod: changes lamin A minigene splicing in HeLa cells; HeLa LMNA splicing GFP/RFP minigene ratio, 48 h; Potency, µM (top dose mostly 46.1 µM), without a hit: at the highest dose ratio change, negative = inhibition, most hits filed as inhibitors; 200,000 compounds, 0.01% hits; AID 1487; active means well fitted inhibition curve with a large enough effect in the signal ratio, with a control signal flat, not every such curve was filed as active; inconclusive means small, poorly fitted or top-dose-only effect, or effect the other way, or a change in a side signal; the % refers to the signal ratio; further: potency means the concentration at half of the fitted maximal effect
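S3 HeLa stable clones carrying a lamin A-EGFP splicing minigene plus DsRed2 were seeded at 600 cells/well in Opti-MEM with 2% FBS, pin-dosed and incubated 48 h at 37°C. Acumen cytometry (488 nm) gave the GFP/RFP total-intensity ratio.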
ALDH1A1 inh: inhibitors of human aldehyde dehydrogenase 1A1; P00352; Purified ALDH1A1, NADH fluorescence, propionaldehyde substrate; Potency, µM (titrated, usually from 75.3 µM), without a hit: at the highest dose activity, negative = inhibition, actives largely listed as inhibitors; 220,000 compounds, 7.3% hits;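 further: potency means the concentration at half of the fitted maximal effect; plate controls were no enzyme wells and a reference inhibitor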
12-hLO inh: blocks human 12-lipoxygenase activity; P18054; purified 12-hLO, xylenol orange hydroperoxide absorbance; Potency, µM (titrated, usually from 57.1 µM), for inactives: at the highest dose activity change, negative = inhibition, actives largely listed as inhibitors; 150,000 compounds, 0.12% hits; active means well fitted inhibition curve with a large enough effect; inconclusive means small, poorly fitted or top-dose-only effect; further: potency means the concentration at half of the fitted maximal effect; nearly all actives have a fitted effect of over 55% in size
Target sequence (P18054 whole entry, looked up): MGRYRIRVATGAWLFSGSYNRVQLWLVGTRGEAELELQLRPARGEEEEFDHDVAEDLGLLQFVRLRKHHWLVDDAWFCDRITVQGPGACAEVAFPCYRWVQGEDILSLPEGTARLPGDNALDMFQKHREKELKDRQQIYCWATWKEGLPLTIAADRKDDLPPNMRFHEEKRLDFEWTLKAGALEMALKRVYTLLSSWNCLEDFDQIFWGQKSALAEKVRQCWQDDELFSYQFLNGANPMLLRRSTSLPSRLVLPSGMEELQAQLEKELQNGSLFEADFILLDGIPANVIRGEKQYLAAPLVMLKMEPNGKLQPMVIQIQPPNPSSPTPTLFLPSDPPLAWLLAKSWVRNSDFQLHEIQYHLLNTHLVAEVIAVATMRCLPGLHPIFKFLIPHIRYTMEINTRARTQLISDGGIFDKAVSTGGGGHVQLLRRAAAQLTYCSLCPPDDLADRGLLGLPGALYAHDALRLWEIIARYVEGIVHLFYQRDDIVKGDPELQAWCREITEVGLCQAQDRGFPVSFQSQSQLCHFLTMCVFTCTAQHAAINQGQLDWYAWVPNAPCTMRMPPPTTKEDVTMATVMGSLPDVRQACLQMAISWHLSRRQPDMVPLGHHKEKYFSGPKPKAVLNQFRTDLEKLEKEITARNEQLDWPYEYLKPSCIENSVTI
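Purified human 12hLO (150 nM), preincubated 15 min with compound, then 40 uM arachidonic acid for 30 min, room temperature, Hepes pH 7.0 with 0.01% Triton X-100. Hydroperoxide detected by ferrous iron/xylenol orange; 573/405 nm absorbance ratio gives reaction progress.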
PNC assembly inh: blocks assembly of the perinucleolar compartment; PC3M PTB-GFP, PNC prevalence imaging, 16 h; active compounds read low; activity change (PNC), negative = inhibition, % at 10 µM; 140,000 compounds, 3.1% hits; AID 2417;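 active means readout at or below -70, meaning at least 70% loss of cells showing the perinucleolar compartment, a nuclear body marking cancer cells; inconclusive means readout between -30 and a set limit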;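 further: plate controls were DMSO wells for no effect and camptothecin positive control wells for full effect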
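Read-out is percentage of cells bearing a perinucleolar compartment, from automated 20x imaging of fixed, Hoechst-stained PC3M PTB-GFP cells. Cells were seeded 4 h, then exposed 16 h to compound (23 nl of library stock) in duplicate plates.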
An asterisk follows results filed as active; ? = inconclusive; · = no result shown; [ ] = another dose, or the depositor's remark. Compounds with a hit are over-represented: about 10% of the library has one in this group of screens. Unless noted, the call rests on the fitted dose curve; in most records, active means well fitted inhibition curve with a large enough effect (not every such curve was filed as active); inconclusive means small, poorly fitted or top-dose-only effect, or another doubt; inactive means no such curve, though single readings can be large or run the other way. Unless noted, on the % scale 0 is the no-effect control and ±100 the full control effect.

SMILES	HPGD block	LMNA splice mod	ALDH1A1 inh	12-hLO inh	PNC assembly inh
C[C@@H]1C[C@](C)(C(=O)c2ccc3c(c2)OCO3)C=C1c1ccc2c(c1)OCO2	3%	·	-10%	·	·
COc1ccc(S(=O)(=O)Nc2ccc(Oc3ncccn3)c(Cl)c2)cc1	14µM*	-16%	-2%	0%	0
Cc1cc(C)n(-c2nc3sc4c(c3c3nnc(SCC(N)=O)n23)CC(C)(C)OC4)n1	-28%	-3%	-1%	2%	-100*
COc1ccc(NC(=O)C2CCC(CNS(=O)(=O)c3cccs3)CC2)cc1OC (stereo unspecified)	·	·	5µM*	·	·
CCC1CN(C(=O)Nc2cc(Cl)ccc2C(=O)OC)c2ccccc2S1 (stereo unspecified)	·	-15%[46 µM]	·	·	·
Cc1ccc(NC(=O)Cn2c(O)c(N=NS(=O)(=O)c3ccc(C)cc3)c3ccccc32)cc1	-6%	1%	0.35µM*	-2%	?
CC(C)CN1CC[C@@]2(CCCN(C(=O)c3cnccn3)C2)C1	-15%	·	10%	-1%	·
C=CCn1c(C(c2ccccc2)c2ccccc2)n[nH]c1=S	25µM*	12%	6%	-1%	-3
CCC(Sc1nc2cc3c(cc2c(=O)n1CCCC(=O)NCc1ccc2c(c1)OCO2)OCO3)C(=O)NCCCOC (stereo unspecified)	·	-9%[46 µM]	·	·	·
O=C(CSc1nnc(-c2cccnc2)o1)OC1CCCCC1	-14%	0%	10µM*	2%	-27
Cc1ccc(N(CCCCN2C(=O)c3ccccc3C2=O)C(=O)c2ccc(Cl)s2)cc1	-8%	-6%	4%	-2%	-3
N#CCC(=O)Nc1ccccc1C(=O)O	-13%	9%	10%	-2%	30
CCC(=NCCc1c(C)[nH]c2ccc(C)cc12)C1=C(O)CC(c2ccccc2)CC1=O (stereo unspecified)	-22%	?	-10%	-7%	-116*
Cc1ccc2nsnc2c1NS(=O)(=O)c1c(C)ccc2nsnc12	-6%	10%	-4%	-8%	-13
O=S(=O)(c1ccccc1)N1CCC2(CCCN(c3ncccn3)C2)CC1	-14%	·	-4%	3%	·
O=C(Cn1nc(C(F)(F)F)cc1C1CC1)NCc1ccccc1F	-6%	18%	3%	0%	-26
O=C(N/N=C/c1cccc([N+](=O)[O-])c1)c1ccc(Br)cc1	·	?	2%	·	·
CCOC(=O)C1CCN(C2CC(=O)N(c3cccc(Cl)c3)C2=O)CC1 (stereo unspecified)	-6%	0%	20µM*	-4%	32
CC(C)c1cc(C(F)(F)F)nc(NNc2nc(C(C)C)cc(C(F)(F)F)n2)n1	-5%	·	15%[13.5 µM]	-2%[11.4 µM]	·
CCCCCCN1C2=NCCN2c2ccccc21	5%	-16%	11%	4%	-107*
CC(C)NC(=O)c1onc(CSc2cccc3ccccc23)c1C(=O)O	22µM*	?	?	5%	68
CCOc1cc(C2NC(=O)NC(O)(C(F)(F)F)C2C(=O)c2ccc(Cl)cc2)ccc1O (stereo unspecified)	-14%	?	?	-18%	26
O=C(Nc1cccnc1)c1ccccc1-c1nc(-c2ccccc2F)no1	1%	-7%	11µM*	6%	-25
CC1CCCCN1C(=O)c1cc(-c2ccc(Cl)c(Cl)c2)on1 (stereo unspecified)	4.5µM*	?	?	-14%	-8
COc1cccc(NC(=O)C2CCCN(S(=O)(=O)c3ccc4[nH]c(=O)ccc4c3)C2)c1 (stereo unspecified)	·	-2%[46 µM]	·	·	·
SMILES	HPGD block	LMNA splice mod	ALDH1A1 inh	12-hLO inh	PNC assembly inh
O=C(Nc1nnc(SCc2c(Cl)cccc2Cl)s1)C1CC(=O)N(c2ccc3c(c2)OCCO3)C1 (stereo unspecified)	·	9%[46 µM]	3.5µM*	·	·
CCN1CCN(c2nc3c(C)cccn3c(=O)c2/C=C(\C#N)S(=O)(=O)c2ccccc2)CC1	-12%	9%	22µM*	2%	?
NS(=O)(=O)c1ccc(NC(=S)N2CCN(c3ccccc3)CC2)cc1	-7%	-5%	15%	-1%	?
Cn1c(SCc2ccccn2)nnc1-c1ccccc1	·	4%[46 µM]	7%	·	·
Cn1c(=O)c2c(nc(/C=C\c3cccc(Cl)c3)n2C)n(C)c1=O	·	·	·	-2%	·
COc1ccc(Cl)cc1NC(=O)Cn1cc(S(=O)(=O)Cc2cccc(Cl)c2)c2ccccc21	·	-1%[46 µM]	·	·	·
CCc1nnc(NC(=O)C(=O)NCCOC(=O)c2ccccc2Cl)s1	-16%	5%	?	-6%	-109*
CSc1ccccc1-c1n[nH]c(=S)o1	·	10%[46 µM]	22µM*	·	·
CC(=O)N(C)Cc1ccc(C(=O)CCl)cc1	·	·	0.71µM*	·	·
O=C(CCc1nc(-c2ccccc2)no1)NC1CCCCC1	18µM*	4%	?	6%	5
COc1ccc(C(=O)c2cc([N+](=O)[O-])ccc2N2CCCC2)cc1	-5%	?	-2%	1%	-12
COc1cc(CCC(=O)OCC(=O)Nc2ccccc2C(C)C)cc(OC)c1OC	1%	-7%	4%	0%	-111*
CC/C=C\C/C=C\C/C=C\C/C=C\C/C=C\CCC(=O)O[C@H](COCCCCCCCCCCCCCCCC)COP(=O)([O-])OCC[N+](C)(C)C	-3%	·	-7%	-1%	·
Cc1cc(NS(=O)(=O)c2ccccc2)cc(Cl)c1O	-26%	?	7.1µM*	-10%	10
Cc1ccc(NCCC(=O)c2ccc(Cl)c(Cl)c2)cc1	-15%	?	0.79µM*	4%	75
CCOC(=O)c1scc(-c2ccc(C)cc2)c1S(=O)(=O)Nc1ccc(OC)c(Cl)c1	·	-7%[46 µM]	·	·	·
CCOC(=O)c1cc(CC)sc1/N=C/C1C(=O)CC(C)(C)CC1=O	-4%	-7%	11µM*	0%	?
Cc1ccc(-n2nnnc2C(Cl)c2nnnn2-c2ccc(C)cc2)cc1	5µM*	?	-3%	-2%	21
COc1ccc(-c2nc(CN3CCN(c4ccccc4OC)CC3)c(C)o2)cc1	·	-13%[46 µM]	7%	·	·
CC1(C)CC(=O)C(C=NCCN2CCN(C3CC(=O)N(c4cccc(Br)c4)C3=O)CC2)=C(O)C1 (stereo unspecified)	·	0%[46 µM]	25µM*	·	·
O=C(c1cc2cc([N+](=O)[O-])ccc2s1)N1CCCCC1	·	·	14µM*	·	·
COc1ccc2cnn(-c3ccc(OC(F)(F)F)cc3)c(=O)c2c1OC	·	·	25%	·	·
COC(=O)CCCC[C@@H]1SC[C@@H](NC(=O)OC)[C@@H]1NC(=O)OC	-8%	-4%	-7%	-2%	1
CCN(CC)C(=O)CSc1nc2sc(C)c(C)c2c(=O)[nH]1	13µM*	-1%	?	-2%	43
Cc1ccc(NC(=O)/C=C/c2ccc(Cl)cc2)c(Br)c1	·	33%[46 µM]	·	·	·
SMILES	HPGD block	LMNA splice mod	ALDH1A1 inh	12-hLO inh	PNC assembly inh
CN(C)S(=O)(=O)c1cc(S(=O)(=O)N(C)C)c(Cl)cc1N	-6%	3%	13µM*	2%	10
O=C(CCCCCn1c(=O)[nH]c2ccccc2c1=O)NCCc1ccccc1	·	13%[46 µM]	·	·	·
COC(=O)C(C(C)=O)C1c2ccccc2C=C(C)N1C(=O)OC (stereo unspecified)	-5%	?	20%[13.5 µM]	4%[11.4 µM]	·
O=S(=O)(Nc1ccccc1O)c1cccc2cccnc12	·	·	-11%	·	·
CCc1ccccc1N(CC)C(=O)CCc1nc(-c2ccc(C)cc2)no1	25µM*	?	1%	-11%	-24
Cc1cc(=O)n2[nH]c(=O)c(N=Nc3ccccc3)c2[nH]1	?	11%	?	-6%	?
CCOc1ccccc1NC1(c2ccccc2)C(=O)c2ccccc2C1=O	·	5%[46 µM]	·	·	·
COc1ccc(N2CCN(CCCNC(=O)c3nnc(Cc4ccc(F)cc4)o3)CC2)cc1	·	-6%[46 µM]	·	·	·
